Results filed as inconclusive are left out. Active and inactive are the calls of the source.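 The calls were made as follows, unless noted: active = normalized viability below 100% at a tested concentration; inactive = the rest.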
Key:
[1] = growth inhibition of DIPG glioma cells, dose response, cell-based, SU-DIPG-XVII, MIPE5.0, CellTiter-Glo, qHTS (AID 1347060; cut-off not given, nearly all actives have AC50 up to about 26 µM;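 as to AC50: cells exposed to compound for 48 hours before viability readout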); details: SU-DIPG-XVII viability, CellTiter-Glo ATP luminescence
[2] = growth inhibition of DIPG glioma cells, dose response, cell-based, SU-DIPG-XIII, MIPE4.0, CellTiter-Glo, qHTS (AID 1347061; cut-off not given, nearly all actives have AC50 up to about 37 µM;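 also: cells exposed to compound for 48 hours before readout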); details: SU-DIPG-XIII viability, CellTiter-Glo ATP luminescence
[3] = growth inhibition of DIPG glioma cells, dose response, cell-based, JHH-DIPG-1, MIPE4.0, CellTiter-Glo, qHTS (AID 1347062; cut-off not given, nearly all actives have AC50 up to about 27 µM;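 as to AC50: cells exposed to compound for two days before readout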); details: JHH-DIPG-1 viability, CellTiter-Glo ATP luminescence
[4] = growth inhibition of DIPG glioma cells, dose response, cell-based, SU-DIPG-XIII, MIPE5.0, CellTiter-Glo, qHTS (AID 1347064; cut-off not given, nearly all actives have AC50 up to about 23 µM;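 as to AC50: cells exposed to compound for 48 hours before the viability read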); details: SU-DIPG-XIII viability, CellTiter-Glo ATP luminescence
[5] = viability loss in pontine glioma line – cell-based, SU-DIPG-XXV, MIPE5.0, CellTiter-Glo, qHTS, dose response (AID 1347065; cut-off not given, nearly all actives have AC50 up to about 26 µM;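 also: cells exposed to compound for 48 hours before ATP readout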); details: CellTiter-Glo ATP luminescence
[6] = SU-DIPG-VI glioma cell viability, MIPE4.0 library, CellTiter-Glo luminescence, qHTS (AID 1347066; cut-off not given, nearly all actives have AC50 up to about 30 µM;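 also: cells exposed to compound for 48 hours before readout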); details: CellTiter-Glo ATP luminescence
[7] = JHH-DIPG-1 glioma cell viability, MIPE5.0 library, CellTiter-Glo luminescence, qHTS (AID 1347067; cut-off not given, nearly all actives have AC50 up to about 26 µM;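 also: cells exposed to compound for 48 hours before readout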); details: JHH-DIPG-1 glioma viability, CellTiter-Glo ATP luminescence
[8] = SU-DIPG-XXV glioma cell viability, MIPE5.0 library, qHTS (AID 1347068; cut-off not given, nearly all actives have IC50 up to about 30 µM;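 as to IC50: cells exposed to compound for 48 hours before viability readout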)
[9] = sensitizers of A549 cells to miR-34 induction, primary screen, imaging, A549 dox-inducible miR-34, nuclei and caspase counts (AID 1347080;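 active = compounds whose cell count with miR-34 switched on is under 0.7 times the count with it off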); details: A549 miR-34 inducible, Hoechst nuclei count, 48 h
[10] = survival rescue of mitochondrial mutant cells in low glucose, primary screen, MELAS cybrids, Rieske KO mouse fibroblasts, CellTiter-Glo (AID 1508586;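 active = mean z-score across replicates of 1.96 or higher in either the MELAS or the Rieske mutant cell line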;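 also: z relative to plate mean and SD of compound and empty wells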)
[11] = ovarian cancer cell viability with rucaparib, profiling panel, oncology-focused library, rucaparib conditional (AID 1508598); details: patient-derived ovarian cancer cells, CellTiter-Glo viability, 144 h, stronger effect = lower value
[12] = growth inhibition of DIPG glioma cells, dose response, cell-based, SU-DIPG-IV, MIPE4.0, CellTiter-Glo, qHTS (AID 1347063; cut-off not given, nearly all actives have AC50 up to about 30 µM;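 also: compound exposure lasted 48 hours before the viability readout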); details: SU-DIPG-IV viability, CellTiter-Glo ATP luminescence
[13] = modifiers of HSF1 nuclear foci, imaging, Selleck Cancer Library (AID 1347162; in the data active = plate-normalised HSF1 focus index below about 0.46); details: human cells, at 10 µM; SSMD: measured here: HSF1 foci SSMD mean; cell count: measured here: cell number; plate-normalised HSF1 focus index: stronger effect = lower value
[14] = stronger effect = lower value, cell number ratio, induced over uninduced
[15] = measured here: relative caspase fold change +Dox/-Dox
[16] = measured here: total cells with miR-34 induction, stronger effect = lower value
[17] = measured here: total cells without miR-34 induction
[18] = MELAS cybrid survival, CellTiter-Glo 48 h, stronger effect = higher value
[19] = Rieske KO mouse fibroblast survival, CellTiter-Glo 72 h
[20] = at 0.000305 µM, OCI-C5x cells, with rucaparib 10 µM, 100% = cells with rucaparib alone
[21] = at 0.000305 µM, OCI-C5x cells, without rucaparib
[22] = at 0.000305 µM, OCI-P5x cells, with rucaparib 20 µM, 100% = cells with rucaparib alone
[23] = at 0.000305 µM, OCI-P5x cells, without rucaparib
[24] = at 0.00122 µM, OCI-C5x cells, with rucaparib 10 µM, 100% = cells with rucaparib alone
[25] = at 0.00122 µM, OCI-C5x cells, without rucaparib
[26] = at 0.00122 µM, OCI-P5x cells, with rucaparib 20 µM, 100% = cells with rucaparib alone
[27] = at 0.00122 µM, OCI-P5x cells, without rucaparib
[28] = at 0.00488 µM, OCI-C5x cells, with rucaparib 10 µM, 100% = cells with rucaparib alone
[29] = at 0.00488 µM, OCI-C5x cells, without rucaparib
[30] = at 0.00488 µM, OCI-P5x cells, with rucaparib 20 µM, 100% = cells with rucaparib alone
[31] = at 0.00488 µM, OCI-P5x cells, without rucaparib
[32] = at 0.0195 µM, OCI-C5x cells, with rucaparib 10 µM, 100% = cells with rucaparib alone
[33] = at 0.0195 µM, OCI-C5x cells, without rucaparib
[34] = at 0.0195 µM, OCI-P5x cells, with rucaparib 20 µM, 100% = cells with rucaparib alone
[35] = at 0.0195 µM, OCI-P5x cells, without rucaparib
[36] = at 0.0781 µM, OCI-C5x cells, with rucaparib 10 µM, 100% = cells with rucaparib alone
[37] = at 0.0781 µM, OCI-C5x cells, without rucaparib
[38] = at 0.0781 µM, OCI-P5x cells, with rucaparib 20 µM, 100% = cells with rucaparib alone
[39] = at 0.0781 µM, OCI-P5x cells, without rucaparib
[40] = at 0.313 µM, OCI-C5x cells, with rucaparib 10 µM, 100% = cells with rucaparib alone
[41] = at 0.313 µM, OCI-C5x cells, without rucaparib
[42] = at 0.313 µM, OCI-P5x cells, with rucaparib 20 µM, 100% = cells with rucaparib alone
[43] = at 0.313 µM, OCI-P5x cells, without rucaparib
[44] = at 1.25 µM, OCI-C5x cells, with rucaparib 10 µM, 100% = cells with rucaparib alone
[45] = at 1.25 µM, OCI-C5x cells, without rucaparib
[46] = at 1.25 µM, OCI-P5x cells, with rucaparib 20 µM, 100% = cells with rucaparib alone
[47] = at 1.25 µM, OCI-P5x cells, without rucaparib
[48] = at 5 µM, OCI-C5x cells, with rucaparib 10 µM, 100% = cells with rucaparib alone
[49] = at 5 µM, OCI-C5x cells, without rucaparib
[50] = at 5 µM, OCI-P5x cells, with rucaparib 20 µM, 100% = cells with rucaparib alone
[51] = at 5 µM, OCI-P5x cells, without rucaparib

COc1cc2c(Oc3ccc4[nH]c(C)cc4c3F)ncnc2cc1OCCCN1CCCC1
3760: cell count [9, 17]
active: AC50 [1] 1.86 µM | AC50 [2] 6.62 µM | AC50 [3] 20.9 µM | AC50 [4] 2.35 µM | AC50 [5] 2.09 µM | AC50 [6] 23.5 µM | AC50 [7] 11.8 µM | IC50 [8] 16.6 µM | viability [11, 22] 96.3% | viability [11, 23] 88.7% | viability [11, 27] 94% | viability [11, 29] 99.8% | viability [11, 30] 97.5% | viability [11, 31] 91.6% | viability [11, 33] 96.3% | viability [11, 34] 97.8% | viability [11, 35] 93.1% | viability [11, 38] 81.8% | viability [11, 39] 92% | viability [11, 41] 98.1% | viability [11, 42] 91.9% | viability [11, 43] 94.6% | viability [11, 47] 86.9% | viability [11, 50] 76.9% | viability [11, 51] 82.8%
3660: cell count [9, 16]
1.09: fold change [9, 15]
-0.313: z-score [10, 19]
inactive: fold change [9, 14] 0.973 | z-score [10, 18] -0.469 | viability [11, 20] 123% | viability [11, 21] 103% | viability [11, 24] 114% | viability [11, 25] 112% | viability [11, 26] 105% | viability [11, 28] 107% | viability [11, 32] 123% | viability [11, 36] 126% | viability [11, 37] 101% | viability [11, 40] 116% | viability [11, 44] 123% | viability [11, 45] 107% | viability [11, 46] 110% | viability [11, 48] 131% | viability [11, 49] 115%

COc1cc2c(cc1-c1c(C)noc1C)ncc1[nH]c(=O)n([C@H](C)c3ccccn3)c12
inactive: outcome [1] | outcome [7] | outcome [8]
active: AC50 [2] 10.5 µM | AC50 [3] 23.5 µM | AC50 [12] 13.2 µM | AC50 [6] 4.18 µM

COc1ccccc1-c1cccc(-c2c(O)c3cc(C#N)c(Cl)cc3[nH]c2=O)c1
inactive: outcome [1] | outcome [2] | outcome [3] | outcome [4] | outcome [5] | outcome [6] | outcome [7] | outcome [8]

COc1nc(C)cnc1NS(=O)(=O)c1cccnc1-c1ccc(-c2nnco2)cc1
0.943: fold change [9, 15]
2.08: SSMD [13]
inactive: outcome [1] | outcome [2] | outcome [3] | outcome [4] | outcome [5] | outcome [6] | outcome [7] | outcome [8] | fold change [9, 14] 0.916 | plate-normalised HSF1 focus index [13] 1.13 | z-score [10, 18] -0.393 | viability [11, 20] 110% | viability [11, 21] 112% | viability [11, 22] 102% | viability [11, 23] 109% | viability [11, 24] 108% | viability [11, 25] 117% | viability [11, 26] 106% | viability [11, 27] 109% | viability [11, 29] 114% | viability [11, 30] 104% | viability [11, 31] 109% | viability [11, 32] 111% | viability [11, 33] 110% | viability [11, 34] 100% | viability [11, 35] 108% | viability [11, 36] 103% | viability [11, 37] 113% | viability [11, 38] 104% | viability [11, 39] 110% | viability [11, 40] 105% | viability [11, 41] 112% | viability [11, 42] 103% | viability [11, 43] 108% | viability [11, 45] 112% | viability [11, 46] 104% | viability [11, 47] 111% | viability [11, 48] 106% | viability [11, 49] 116% | viability [11, 51] 106%
8800: cell count [9, 17]
0.676: z-score [10, 19]
7220: cell count [13]
active: viability [11, 28] 98.1% | viability [11, 44] 97.7% | viability [11, 50] 99%
8060: cell count [9, 16]
